The supplement of paper PMC6555819

What was measured:
Test in all cases: PBM binding z-score (relative to random genomic background probes); higher = stronger binding; sequences stand for … in GC…GCGATTGACAGCGTAGAATGAAGG
[1] = system: RARb homodimer (NR concentration 270 nM)
Procedure, shortened: (§1)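 Scanned fluorescence from custom Agilent 4×180K protein-binding microarrays was regression-normalized. Binding z-scores use random background probes as reference. Ligand-free nuclear receptor dimers were incubated on the arrays for 1 h and detected with antibodies against each partner (one per run).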

[2] = system: RARg:RXRa (NR concentration 270 nM, RXRa partner concentration 90 nM)
Procedure, shortened: as §1

[3] = system: RARg homodimer (NR concentration 270 nM)
Procedure, shortened: as §1

[4] = system: RXRa DBDmut IVT, anti-RXR (DBD mutation: RXRa K156A/R161A, NR concentration 90 nM)
Procedure, shortened: as §1

[5] = system: RXRa homodimer (NR concentration 180 nM)
Procedure, shortened: as §1

[6] = system: THRa:RXRa (NR concentration 90 nM, RXRa partner concentration 90 nM)
Procedure, shortened: as §1

[7] = system: THRa homodimer (NR concentration 90 nM)
Procedure, shortened: as §1

[8] = system: VDR:RXRa (NR concentration 270 nM, RXRa partner concentration 90 nM)
Procedure, shortened: as §1

[9] = system: VDR homodimer (NR concentration 270 nM)
Procedure, shortened: as §1

Sequence	PBM binding z-score [1]	PBM binding z-score [2]	PBM binding z-score [3]	PBM binding z-score [4]	PBM binding z-score [5]	PBM binding z-score [6]	PBM binding z-score [7]	PBM binding z-score [8]	PBM binding z-score [9]
CGAACTAGGACACCAGGACAGTGAAGAGGTTGGA	0.545	0.367	0.797	0.0708	0.0879	1.83	1.24	-0.285	0.472
TCTTATAGATCAATAGAGGTTAAGAAAGTGCGCT	1.22	1.04	0.633	0.906	1.75	2.49	0.125	2.03	0.336
CTATGTAGGTTGAGGGGGTCATTCAGTTTGAAAG	3.8	5.4	4.34	2.5	5.59	4.05	3.08	7	6.14
CCTAGTTGGTCAGGTGGTCACACACCGGATATGA	1.48	1.03	1.38	-0.358	0.463	0.254	0.259	0.156	0.314
CGTCCAAGGGCAATGCTAGGTCAGTGAAAGCATT	3.04	3.71	2.64	0.887	0.71	2.98	0.346	0.893	0.429
CTATGTAGGTTAAGGGGGTCTTTCAGTTTGAAAG	1.69	1.56	1.25	0.662	1.48	1.94	0.841	3.93	1.31
TCGAGTAGGTTACGGGGGAATTCAGGGATGAAGA	1.1	1.42	1.05	0.995	1.37	1.93	0.716	1.25	0.477
CGAACTAGGTCAAAGGACGGTGAAAGGCGACGTA	2.59	3.97	4.3	1.49	2.68	2.3	-0.112	1.12	-0.106
CGAACTAGGTCACCAGGATAGTGAAGAGGTTGGA	3.4	4.23	5.43	1.26	3.14	3.3	1.45	1.93	0.463
CGAACTAGGTCACCAGGACACTGAAGAGGTTGGA	3.48	4.62	5.4	1.56	3.65	3.83	2.39	2.56	0.607
CTATGTAGGTTAAGGAGGTCATTCAGTTTGAAAG	3.79	3.89	3.37	1.97	4.07	3.68	1.59	6.83	4.47
CCGAGTAGGTTACGAGGGGGCATCCAGTGCGAAT	2.11	2.95	2.31	0.736	2.02	3.7	0.756	4.75	2.87
CCTACTGGGCAAAAAAGGTCATTGATGCCGATAA	4.17	4.03	4.11	0.33	4.81	3.57	0.0156	4.36	2.05
TCTACTTGGTCACGGAGGTCACACACGACGGGTA	4.43	5.15	5.47	1.33	5.3	3.6	3.15	5.85	3.56
CGAACTAGGTCACCAGGACATTGAAGAGGTTGGA	3.54	4.42	5.21	1.95	3.45	3.48	2.06	2.31	1.1
TCGAGAAGGTTACGGGGGCATTCAGGGATGAAGA	3.05	4.33	3.04	2.36	4.23	4.21	1.42	4.82	3.33
